# These entries were drawn from the full list.
# aSyn UTR act: Activators working through SNCA 5'UTR binding (MLPCN). AID 1814. hit rate 7.1% among 300,000. activity score, % (tested at 7.5 µM), hits read low. alpha-synuclein 5'UTR reporter, activators screen; in the data active means activity score below about -60%
# * marks the source's active call; other numbers are inactive results.
SMILES,aSyn UTR act
COc1ccc(-c2csc(N3N=C(C)C(C)C3=O)n2)cc1 (stereo unspecified),-87*
O=C(O)CCCN1C(=O)/C(=C\C(Cl)=C\c2ccccc2)SC1=S,-225*
O/C(=C\c1ccc2ccccc2n1)c1ccncc1,-69*
Cc1ccc2nc(-c3ccc(NC(=O)COC(=O)c4ccc(=O)[nH]c4)cc3)sc2c1,-67*
CC(NC(=O)c1ccc([N+](=O)[O-])o1)C12CC3CC(CC(C3)C1)C2 (stereo unspecified),-168*
O=C(Nc1ccccn1)c1ccc(C(=O)c2ccccc2)cc1,-108*
CCOc1ccc(-c2nc(CSc3nnc(N)s3)cs2)cc1,-90*
CC(=O)c1cnc2nc(SCc3ccccc3)nn2c1C,-157*
Cc1ccc(O)c(NC(=O)c2cc(-c3ccc(F)cc3)on2)c1,-147*
O=C(Nc1ccc(F)cc1)N1CCc2ccccc2C1,-203*
CC#CC(=O)N1CCC(C(=O)Nc2ccc(Oc3ccccc3)nc2)CC1,-175*
COc1ccc(OCC(=O)Nc2ccc(OC)c(S(=O)(=O)N3CCCCC3)c2)cc1,-96*
CCc1nnc(NC(=O)CSc2nc(-c3ccc(OC)cc3)ns2)s1,-84*
Cc1cccc(-n2nnc(C(=O)Nc3ccc(F)cc3)c2N)c1,-196*
CCOc1ccc2nc3sc(C(=O)N4CCN(C)CC4)c(N)c3cc2c1,-80*
OCC(O)/C=N/Nc1nc2ccccc2s1 (stereo unspecified),-72*
CC(C)(C)c1ccc(C(=O)NCC(=O)N2CCCC2)cc1,-74*
CCOC(=O)c1c(C)c(C(=O)Nc2ccc(N(C)C)cc2)c(C)n1CC,-82*
CC(C)(C)C(=O)N1CCc2cc(-c3csc(N)n3)ccc21,66
O=C(NCC1CCCO1)c1cc(-c2ccccc2)on1 (stereo unspecified),-362*
CC1=NNC(=O)/C1=C\c1cn(-c2ccccc2)nc1-c1ccc(Cl)cc1,98
Cc1ccc(Oc2nnc(-c3ccc(C)cc3)c3ccccc23)cc1,-93*
NC(=O)c1ccc(NC(=O)c2ccc3c(c2)OCO3)cc1,-139*
Cc1ccc(N=Cc2sc(O)c3ccccc23)cc1,-237*
Fc1cccc2sc(N3CCCCC3)nc12,-116*
SMILES,aSyn UTR act
COc1ccc(-c2cc3ccccc3s2)cc1[C@H]1[C@H]2C=CC[C@@H](C)[C@@H]2C(=O)N1Cc1ccccc1,-107*
Cc1ccc(C(C)C)c(OCc2ccc(C(=O)N/N=C/c3cccc(O)c3O)cc2)c1,108
Cc1nc(C)c(-c2csc(Nc3cccc(O)c3)n2)s1,-156*
O=C(/C=C/Nc1ccc(Oc2ccccc2)cc1)c1ccco1,-201*
CC1CCCN(c2ccc(C(=O)NCc3cccs3)cn2)C1 (stereo unspecified),-85*
O=C(CSCc1ccccc1Cl)N1CCN(c2ccccn2)CC1,-82*
FC(F)(F)Oc1ccc(Nc2nc3ccccc3o2)cc1,-260*
CNC(=O)c1ccc(Nc2nc(-c3ccccc3)nc3ccccc23)cc1,-90*
Cc1cc(/C=N/NC(=O)c2ccsc2)c(C)n1-c1cnccn1,-77*
CCC(C)(C)NC(=O)/C=C/c1cnc2ccccc2n1,-122*
N=C1S/C(=C\c2cn[nH]c2-c2ccc(F)cc2)C(=O)N1c1ccccc1F,-108*
CC(NC(=O)c1cc(COc2cccc(C(F)(F)F)c2)on1)c1nccs1 (stereo unspecified),-62*
CC1(C)Cc2c(sc(NC(=O)COc3ccc(Cl)cc3Cl)c2C(N)=O)C(C)(C)N1,62
COc1ccc2cc3c(N)c(C(=O)N4CCCC4)sc3nc2c1,-189*
O=C(c1cc(-c2ccc(Cl)cc2Cl)on1)N1CCCCCC1,-71*
Cc1ccc(-c2csc(NC(=O)C[n+]3cc(-c4ccccc4)n4c3CCC4)n2)cc1,-117*
CC1CC(C)CN(C(=O)c2cc3cc(Br)cc(Br)c3o2)C1 (stereo unspecified),-121*
COc1ccccc1CN1CC(C(=O)NCc2c(F)ccc(C)c2F)CCC1=O (stereo unspecified),-72*
Cc1cc(N/N=C2/CCCc3ccccc32)nc2ccccc12,-172*
O=c1[nH]c(COc2ccccc2)nc2ccccc12,-70*
COc1ccc(NC(=O)c2cccs2)cc1O,-135*
CC12CCC(C(=O)Nc3nc4ccccc4s3)(OC1=O)C2(C)C (stereo unspecified),-113*
COc1cc(C(=O)Nc2cc3c(cc2N2CCCCC2)n(C)c(=O)n3C)cc(OC)c1OC,-79*
CCCOc1ccc(-c2nnc(-c3ccco3)o2)cc1,65
CCCc1cc(C(=O)NCc2cccs2)no1,-141*
SMILES,aSyn UTR act
COc1ccc(/C=C/C(=O)Oc2cccc(/C=N/NC(=O)Cc3ccc(Br)cc3)c2)cc1,-80*
CCOC(=O)C1=NN(C(=O)c2cccc(Br)c2)C(O)(C(C)(C)C)C1 (stereo unspecified),105
CCOC(=O)c1ccc(-c2c(-c3cc(OC)c(OC)c(OC)c3)noc2C)cc1F,58
Cc1ccnc(SCC(=O)c2cccs2)n1,-95*
Cc1cccc(-c2nc(=S)c3c(o2)CCCC3)c1,-133*
O=C(Nc1ccc(CN2CCOCC2)cc1)c1cc2ccccn2n1,72
Nc1ccc2nc(SCC(=O)Nc3ccc(N4CCOCC4)c(Cl)c3)sc2c1,-174*
N=c1oc2c3c4c(cc2cc1C(=O)Nc1ccccc1)CCCN4CCC3,-276*
COc1ccc(CNC(=O)CSc2ccsc2[N+](=O)[O-])cc1,-117*
Cc1ccccc1OCC(=O)Nc1ccc(N2CCN(C)CC2)c(Cl)c1,-140*
CCCOc1ccc(/C=C/C(=O)N2CCOCC2)cc1,-68*
CN1C(=O)/C(=C\c2ccc(N(C)C)cc2)OC1=S,-67*
Cc1cccc(C)c1Nc1nnc(SCc2nc3ccccc3s2)s1,-85*
COc1ccc(/C=C/c2nnc(NC(C)=O)s2)cc1,-117*
[O-][n+]1c2ccccc2c2n1CCCN=C2c1ccc(Cl)cc1,-149*
CC(=O)c1ccc(N=Nc2ccc(C)cc2)cc1,64
O=C(N/N=C\C=C\c1ccc([N+](=O)[O-])o1)c1cccs1,-63*
CC1CC1c1ccc(/C=C(\C#N)C(=O)Nc2ccc(Cl)cc2)o1 (stereo unspecified),-328*
O=[N+]([O-])c1ccc2nc(-c3ccccc3)[nH]c2c1,-121*
Cc1ccc(-n2nnc(-c3cc4ccccc4n3C)n2)cc1,-88*
CC1(c2ccncc2)Nc2ccccc2-c2nc3ccccc3n21 (stereo unspecified),-66*
O=C(Nc1ccccc1)c1ccc(-c2ccccc2)s1,-215*
O=C(CCl)Nc1cccc(S(=O)(=O)N2CCCCCC2)c1,-92*
O=C(N/N=C/c1ccccc1[N+](=O)[O-])C(=O)N1CCCC1,-72*
O=c1c(-c2nc3ccccc3s2)cccn1Cc1ccc(Cl)cc1,-111*
SMILES,aSyn UTR act
O=C(NCc1ccccc1)c1cccc(COc2ccccc2Cl)c1,-87*
CCCc1ccc(C(=O)NNc2ccccc2F)cc1,-110*
Cc1ccc(CNC(=O)c2ccc(Cn3cc(-c4ccc(C)cc4)nc3-c3ccncc3)cc2)cc1,-177*
COc1cc2c(cc1NC(=O)Nc1ccc(F)cc1)oc1ccccc12,-95*
CCOc1ccc(NC(=O)c2ccc(F)cc2F)cc1,-103*
Cc1ccc(NN=C2c3ccccc3-c3ccccc32)cc1,-212*
COc1c(C(=O)NCCSC(C)(C)C)ccc2ccccc12,-62*
O=C(Nc1nccs1)c1ncc(Cl)c(Cl)c1Cl,-76*
O=C1C(C=NCc2ccccn2)=C(O)c2ccccc21,-106*
Cc1ccc(-n2nc3c(N4CCC(C(=O)NCCc5ccccc5C)CC4)nnc(C)c3c2C)cc1,72
O=C(Oc1ccc(N2C(=O)CCC2=O)cc1)c1ccccc1Cl,59
O=C(Nc1ccc(N2CCN(Cc3ccccc3F)CC2)cc1)c1ccc([N+](=O)[O-])o1,105
Cn1ccsc1=NC(=O)c1ccc(S(=O)(=O)C(F)F)cc1,-96*
